Most compounds without a hit are left out; they make up all but 2.8% or so of the library.
HepG2 viability = qHTS for Inhibitors of TGF-b: Cytotox Counterscreen; Potency, µM (doses to about 46.1 µM), usual class: cytotoxic; HepG2 CAGA-GFP viability, ATP luminescence, 18 h; hit rate 0.76% among 410,000
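HepG2 CAGA-GFP cells (1000/well, DMEM with 1% FBS) received compound, then TGF-beta at 500 pg/mL final, and were incubated 18 hours at 37 degrees C. Viability was read by CellTiter-Glo luminescence. Media-only wells were set as complete cell-killing and DMSO as no toxicity.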
HttQ103 aggreg = qHTS Multiplex Assay to Identify Dual Action Probes in a Cell Model of Huntington: Aggregate Formation (GFP); PC12 HttQ103-GFP aggregates, Acumen cytometry, 40 h; Potency, µM (top dose mostly 46.1 µM), most hits filed as inhibitors; hit rate 1.1% among 220,000; AID 1688, 2009; further: nearly all actives have a fitted effect of over 60% in size
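Aggregates are detected as GFP objects 1–25 µm with signal 6 STDEV over background in lysates of induced PC12 cells. These carry Huntingtin exon 1 with 103 glutamines fused to GFP under an ecdysone promoter; compounds titrated.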
TGFb SMAD3 inh = qHTS for Inhibitors of TGF-b | HepG2 CAGA-GFP TGF-b/SMAD3 reporter, GFP fluorescence, 18 h; TGF-beta stimulated, 500 pg/mL final | Potency, µM (top dose mostly 46.1 µM), most hits filed as inhibitors | hit rate 1.2% among 410,000; further: nearly all actives have a fitted effect of over 65% in size
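Smad-responsive CAGA-GFP expression was quantified in HEPG2 cells exposed to compounds and 500 pg/mL final TGF-beta for 18 h at 37 degrees C; unstimulated wells defined full inhibition.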
ATXN viability = Viability Counterscreen for Primary qHTS for Inhibitors of ATXN expression; S2 cells (HEK-293 line with an ATXN2-luciferase reporter) viability, CellTiter-Fluor protease fluorescence, 24 h; Potency, µM (series often up to 56.7 µM), actives largely listed as cytotoxic; hit rate 0.49% among 400,000; further: nearly all actives have a fitted effect of over 40% in size
ATXN2 expr inh = Primary qHTS for Inhibitors of ATXN expression; HEK-293 ATXN2-luciferase reporter, luminescence, 24 h; Potency, µM (doses to about 57 µM), usual class: inhibitors; hit rate 0.72% among 360,000; AID 1745845, 2022; further: nearly all actives have a fitted effect of over 55% in size
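qHTS (up to 57 uM final) was run with 24 h compound exposure of reporter cells at 37 °C. Each well was multiplexed: SteadyGlo luminescence measured ATXN2-luciferase expression after a fluorogenic Gly-Phe-AFC viability readout (25 uM final).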
HTT ATP protect = qHTS Multiplex Assay to Identify Dual Action Probes in a Cell Model of Huntington: Cytoprotection (ATP). Potency, µM (doses to about 56.4 µM), hits mostly activators. hit rate 0.14% among 230,000. PC12 HTT-Q103 induced, cytoprotection, ATP luminescence, 40 h. AID 1471, 2008; further: nearly all actives have a fitted effect of over 45% in size
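ATP quantification (ATPlite) reports survival of PC12 cells in which tebufenozide, 100 nM final, switches on Htt exon 1 with 103 glutamines linked to GFP; compounds are titrated.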
Numbers stand for hits; . = inactive; ? = inconclusive; / = no result given; ! = not active in a repeat; [ ] = another dose, or the depositor's remark. The call rests on the fitted dose curve; in most records, active means well fitted curve in the direction sought with a large enough effect; inconclusive means small, poorly fitted or top-dose-only effect, or another doubt; inactive means no such curve, though single readings can be large; an effect the other way counts as inactive or inconclusive.

SMILES	HepG2 viability	HttQ103 aggreg	TGFb SMAD3 inh	ATXN viability	ATXN2 expr inh	HTT ATP protect
COc1cc(N(C)C)c(OC)cc1/C=C1\Cc2ccccc2C1=O	.	/	.	/	/	/
CCCCCCCN(CC)CCCC(O)c1ccc(NS(C)(=O)=O)cc1 (stereo not drawn)	/	/	/	.	?	/
COc1ccccc1-c1nnc(NC(=O)c2ccc(S(=O)(=O)N(C)C)cc2)o1	.	.[9.22 µM]	.	.	.	.
COc1ccc(OC)c(S(=O)(=O)Nc2ccc(-c3ccc4nncn4n3)cc2)c1	7.9µM	/	.	.	.	/
C=C1C(=O)OC2C=C(CO)CCC=C(CO)CC(OC(=O)C(C)C)C12 (stereo not drawn)	.	/	16µM	?	?	/
Cn1cnc([N+](=O)[O-])c1S(=O)(=O)Oc1ccc(Cl)cc1	22µM	/	?	/	?	/
C[C@@H]1CC[C@@]2(OC1)OC1CC3C4CC=C5CC(O)CCC5(C)C4CCC3(C)C1[C@@H]2C (stereo partly drawn)	/	/	/	/	.	.
Cc1cccc(C)c1NC(=O)N1CCN(c2nc3ccccc3s2)CC1	.	.	.	.	.	.
COc1cccc(N2C(N)=NC(N)=NC2(C)C)c1	.	.	.	.	.	.
CC(C)N(Cc1nccn1C)C(=O)c1cc(COc2ccc3ncccc3c2)on1	.	20µM	.	.	.	.
Cc1cccc2[nH]c3c(N4CCC5(CC4)OCCO5)ncnc3c12	.	22µM	.	?	.	.
CN1CCN(CCCNC(=O)c2ccc(/C=C3\Oc4ccccc4N(Cc4ccccc4F)C3=O)cc2)CC1	.	/	18µM	20µM	/	/
CC(C)NC[C@@H](C(=O)N1CCN(c2ncnc3c2[C@H](C)C[C@H]3O)CC1)c1ccc(Cl)cc1	/	/	/	/	19µM	/
COc1cccc(-n2c(SCC(=O)Nc3cccc(Cl)c3)nc3c(oc4ccccc43)c2=O)c1	.	/	?	?	.	/
O=C1N/C(=N\N=C\c2ccco2)SC1Cc1ccccc1[N+](=O)[O-] (stereo not drawn)	.	.[9.22 µM]	.	11µM	/	.[10 µM]
COc1ccccc1/C=c1/[nH]c(=O)/c(=C\c2ccccc2OC)[nH]c1=O	.	/	?	/	/	/
NC(Cc1ccc(C(F)(F)F)cc1)c1csc(Nc2ccc(C(=O)c3ccccc3)cc2)n1 (stereo not drawn)	22µM	/	?	.	32µM	/
Clc1cccc(-n2nnnc2NCc2ccccc2Oc2ccccn2)c1Cl	/	/	/	/	.	/
CCOC(=O)N1CCN(c2ncnc3c2cnn3-c2ccc(Cl)cc2)CC1	/	.	/	/	/	.[10 µM]
Cc1ccc(OCC(O)Cn2c(=N)n(CCN3CCCCC3)c3ccccc32)cc1 (stereo not drawn)	13µM	.	?	?	25µM	.[0.074 µM]
O=C(Nc1nccs1)C(c1ccccc1)N1CCCC1 (stereo not drawn)	.	.	.	.	.	1.4µM
Cc1ccccc1N1CCN(Cc2c[nH]c3ccccc23)CC1	10µM	22µM	?	?	?	.[10 µM]
COc1cccc(C2(CC(=O)N3CCCCC3CO)CC(=O)N(C)C2=O)c1 (stereo not drawn)	/	/	/	.	/	/
CC(c1ccc(N(C)C)cc1)c1ccnc2ccccc12 (stereo not drawn)	.	/	.	/	/	/
CCOC(=O)c1ccc(N2C(=O)c3n[nH]c(-c4ccco4)c3C2c2ccc(O)c(OC)c2)cc1 (stereo not drawn)	.	/	10µM	?	?	/
O=C(CCCN1C(=O)/C(=C/c2ccccc2Cl)SC1=S)NNC(=O)c1ccc(Cl)cc1Cl	.	.[9.22 µM]	.	.	2.5µM	.[10 µM]
C(=Nc1cccnc1)c1ccnc2ccccc12	.	/	.	/	/	/
CCOc1ccc(NC(=O)N(Cc2ccc(CC)cc2)Cc2cn[nH]c2-c2ccc(OC)cc2)cc1	.	/	8.9µM	/	/	/

Screening data as filed in PubChem BioAssay.
